From the supplement of paper PMC11150407
Among all 2,100 compounds or so, about 180 (8.6%) showed an effect of 50% or more. For the sample, strong results were picked, then their nearest neighbours and some compounds at random.

tested on: MOLM1 and UCSD/AML1 (averaged); test: cell viability relative to DMSO control (POC); higher = less growth inhibition; conditions: 1 µM; 72 h
Protocol: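 Primary viability screen in the 3q26 EVI1-high AML cell lines MOLM1 and UCSD/AML1 (1.5e3 cells/well, 384-well), compounds at 1 uM for 72 h. ATP CellTiter-Glo read-out given as percent of viable cells over DMSO control (POC), averaged over duplicates. DMSO was the negative control and 5 uM etoposide the positive control. This mapping covers the MicroSource Spectrum and Selleck anticancer libraries (drug names).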

Row | SMILES | cell viability [%]
1 | C[C@@H]1O[C@@H](O[C@H]2CC[C@]3(C=O)[C@H]4CC[C@]5(C)[C@@H](C6=CC(=O)OC6)CC[C@]5(O)[C@@H]4CC[C@]3(O)C2)[C@H](O)[C@H](O)[C@H]1O | 1.83
2 | CC[C@@H](C(=O)[C@@H](C)[C@@H](O)[C@H](C)[C@@H]1O[C@@H]([C@@H](CC)C(=O)O)CC[C@@H]1C)[C@H]1O[C@]2(C=C[C@@H](O)[C@]3(CC[C@@](C)([C@H]4CC[C@](O)(CC)[C@H](C)O4)O3)O2)[C@H](C)C[C@@H]1C | 20.9
3 | COc1cc2c(cc1OC)[C@H](C)NCC2 | 94.2
4 | O=C1C=C2C(=CCOC2O)O1 (stereo unspecified) | 1.61
5 | COc1cc2c(cc1O)C[C@H]1c3c(cc(O)c(OC)c3-2)CCN1C | 99
6 | CNC1CC(N)C(O)C(OC2OC(CO)C(O)C3OC4(OC(C(N)CO)C(O)C(O)C4O)OC23)C1O (stereo unspecified) | 103
7 | C[C@@H]1CC[C@]2(NC1)O[C@H]1C[C@H]3[C@@H]4CC=C5C[C@@H](O)CC[C@]5(C)[C@H]4CC[C@]3(C)[C@H]1[C@@H]2C | 94.1
8 | C[C@@H]1O[C@@H](O[C@H]2C[C@@H](O)[C@]3(CO)[C@H]4[C@H](O)C[C@]5(C)[C@@H](C6=CC(=O)OC6)CC[C@]5(O)[C@@H]4CC[C@]3(O)C2)[C@H](O)[C@H](O)[C@H]1O | 1.94
9 | N#C/C(=C\c1cccc(O)c1)C(=O)O [alpha-CYANO-3-HYDROXYCINNAMIC ACID] | 94.3
10 | COc1cc2c(cc1O)CCN[C@@H]2C | 112
11 | O=C(O)COc1cc(Cl)c(Cl)cc1Cl | 98.7
12 | CC1CC(Cl)CCC1C(=O)OC(C)(C)C (stereo unspecified) | 102
13 | O=c1c2ccccc2[se]n1-c1ccccc1 | 97.5
14 | CC(C)=CCC[C@]1(C)C=Cc2c(O)c3c(c(CC=C(C)C)c2O1)O[C@]12C(=C[C@@H]4C[C@H]1C(C)(C)O[C@@]2(C/C=C(/C)C(N)=O)C4=O)C3=O | 13.2
15 | COc1c2c(cc3c1OCO3)CCN(C)C2 | 119
16 | Cc1ncc(CNC(=O)N(CCCl)N=O)c(N)n1 | 111
17 | CC(=O)O[C@H]1C[C@@H]2CC[C@@H]3[C@H](CC[C@@]4(C)[C@H]3C[C@H]([N+]3(C)CCCCC3)[C@@H]4OC(C)=O)[C@@]2(C)C[C@@H]1[N+]1(C)CCCCC1 | 88.6
18 | CC[C@@]1(O)C[C@H](O)c2c(cc3c(c2O)C(=O)c2c(O)ccc(O)c2C3=O)[C@H]1C(=O)OC | 99.6
19 | COP(=S)(OC)Oc1ccc(Sc2ccc(OP(=S)(OC)OC)cc2)cc1 | 101
20 | Cc1[nH]c2ccccc2c1CN(C)C | 109
21 | C=C[C@H]1CN2CC[C@H]1C[C@H]2[C@H](OC(=O)OCC)c1ccnc2ccc(OC)cc12 | 98.5
22 | Cc1ccc(O)cc1.Cc1cccc(O)c1.Cc1ccccc1O | 98.6
23 | CC(C)(O)[C@@H]1[C@H]2OC(=O)[C@@H]1[C@]1(O)C[C@H]3O[C@]34C(=O)O[C@H]2[C@]14C | 87.8
24 | CC(=O)[C@H]1CC[C@H]2[C@@H]3CC[C@H]4C[C@H](O)CC[C@]4(C)[C@H]3CC[C@]12C | 87.7
25 | C[C@@H]1C[C@H](O)[C@@]2(O)[C@]13CC(=O)OC[C@@]2(C)[C@@](C)(O)C(=O)C3 | 92.3
26 | CC(C)(C)C(=O)C(Oc1ccc(Cl)cc1)n1cncn1 (stereo unspecified) | 99.8

Row | SMILES | cell viability [%]
27 | CC(=O)[O][Hg][c]1ccccc1 | 1.17
28 | CC[C@@H](C(=O)[C@@H](C)[C@@H](O)[C@H](C)[C@@H]1O[C@@H]([C@@H](CC)C(=O)O)CC[C@@H]1C)[C@H]1O[C@]2(C=C[C@@H](O)[C@]3(CC[C@@](C)([C@H]4CC[C@](O)(CC)[C@H](C)O4)O3)O2)[C@H](C)C[C@@H]1C [Salinomycin (Procoxacin)] | 68.4
29 | C[C@]12CC[C@H]3[C@@H](CC[C@]4(O)C[C@@H](O)CC[C@]34C=O)[C@@]1(O)CC[C@@H]2C1=CC(=O)OC1 | 3.15
30 | O=c1[nH]c2ccccc2n1C1CCN(CCCC(c2ccc(F)cc2)c2ccc(F)cc2)CC1 | 94.7
31 | C[C@H]1CC[C@]2(NC1)O[C@H]1C[C@H]3[C@@H]4CC[C@H]5C[C@@H](O[C@@H]6O[C@H](CO)[C@H](O[C@@H]7O[C@H](CO)[C@@H](O)[C@H](O[C@@H]8OC[C@@H](O)[C@H](O)[C@H]8O)[C@H]7O[C@@H]7O[C@H](CO)[C@@H](O)[C@H](O)[C@H]7O)[C@H](O)[C@H]6O)CC[C@]5(C)[C@H]4CC[C@]3(C)[C@H]1[C@@H]2C | 65.2
32 | C/C=C(\C)C(=O)O[C@H]1C[C@@H](OC(C)=O)[C@@]2(C(=O)OC)CO[C@H]3[C@@H](O)[C@@](C)([C@]45O[C@@]4(C)[C@H]4C[C@@H]5O[C@@H]5OC=C[C@@]54O)[C@H]4[C@]1(CO[C@]4(O)C(=O)OC)[C@@H]32 | 97.3
33 | O=C1C=CC(=O)c2ccccc21 | 89.5
34 | C[N+]12CC[C@@]34c5ccccc5N5C(=O)C[C@@H]6OCC=C(C1)[C@H](C[C@@H]32)[C@@H]6[C@H]54 (stereo partly specified) | 102
35 | CCCCCCCCCCCCCCCC[n+]1ccccc1 | 62.3
36 | CO[C@H]1C[C@H](O[C@H]2CC[C@]3(C=O)[C@H]4CC[C@]5(C)[C@@H](C6=CC(=O)OC6)CC[C@]5(O)[C@@H]4CC[C@]3(O)C2)O[C@H](C)[C@H]1O | 3.81
37 | CC(C)=CCC[C@]1(C)C=Cc2c(O)c3c(c(CC=C(C)C)c2O1)O[C@]12C(=C[C@@H]4C[C@H]1C(C)(C)O[C@@]2(C/C=C(/C)C(=O)O)C4=O)C3=O | 1.06
38 | CN(CC[C@H](N)CC(=O)N[C@H]1C=C[C@H](n2ccc(N)nc2=O)O[C@@H]1C(=O)O)C(=N)N | 114
39 | O=C(O)Cc1cnc[nH]1 | 101
40 | CCC(C)C(=O)OC1CC2(C)C(c3ccoc3)OC(=O)CC23OC2(C)OC34C(OC(=O)C(C)C)C3(O)C(OC(=O)C5(C)OC5C)C5(C)CC3(O)C(C)(C5CC(=O)OC)C14O2 (stereo unspecified) | 91.2
41 | CNC(C)[C@H](O)c1ccccc1 (stereo partly specified) | 93.6
42 | Cc1nccc2c1[nH]c1cc(O)ccc12 | 81
43 | C[C@]12CCC(=O)C=C1C=C[C@@H]1[C@@H]2CC[C@@]2(C)[C@H]1CC[C@@]2(O)CCC(=O)O | 111
44 | C[C@H](N)[C@H](O)c1ccc(O)c(O)c1 | 105
45 | CCN1C[C@]2(COC)[C@H](O)C[C@H](OC)[C@@]34[C@@H]5C[C@@]6(O)[C@H](OC(=O)c7ccccc7)[C@@H]5[C@@](OC(C)=O)([C@@H]([C@H](OC)[C@H]23)[C@@H]14)[C@@H](O)[C@@H]6OC | 100
46 | N#Cc1c(Cl)c(Cl)c(Cl)c(C#N)c1Cl | 1.55
47 | CC(=O)O[C@H]1C[C@H](O[C@H]2[C@@H](O)C[C@H](O[C@H]3[C@@H](O)C[C@H](O[C@H]4CC[C@@]5(C)[C@H](CC[C@@H]6[C@@H]5C[C@@H](O)[C@]5(C)[C@@H](C7=CC(=O)OC7)CC[C@]65O)C4)O[C@@H]3C)O[C@@H]2C)O[C@H](C)[C@H]1O[C@@H]1O[C@H](CO)[C@@H](O)[C@H](O)[C@H]1O | 3.89
48 | CC(C)[C@]12O[C@H]1[C@@H]1O[C@]13[C@]1(O[C@H]1C[C@H]1C4=C(CC[C@@]13C)C(=O)OC4)[C@@H]2O [Triptolide] | 2.21
49 | CC(=O)CC1CCCCN1 (stereo unspecified) | 102
50 | C=CCC1(C(C)CCC)C(=O)NC(=S)NC1=O (stereo unspecified) | 89.9
51 | NC(=O)c1ccc(N)nc1 | 88
